We go through 4 compounds from PubChem BioAssay (EPA / NIEHS).

Molecules are shown by their SMILES. The source made the active and inactive calls. The calls were made as follows: active = hit-call score of the fitted dose curve at least 0.9, where 1 is the maximum; inactive = score below 0.9.

What all share (settings): mRNA level, 48 h; actives raise or lower the signal
Read-out in experiment [1]: Cytochrome P450 2C19 (Homo sapiens) (UniProt P33261)
Put plainly: LTEA_HepaRG_CYP2C19: Life Technologies and Expression Analysis (LTEA) Assay for CYP2C19 using HepaRG (AID 2283482). The method, boiled down: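 Differentiated HepaRG cells in serum-free induction medium exposed 48 h in duplicate, 8 concentrations from 100 uM by half-log steps in 0.5% DMSO. CYP2C19 mRNA measured by TaqMan qRT-PCR, normalized to ACTB, GAPDH, POLR2A. Bidirectional fit versus DMSO.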

Read-out in the next experiment: CYP2C9 (gene 1559)
As to the kind of experiment: LTEA_HepaRG_CYP2C9: Life Technologies and Expression Analysis (LTEA) Assay for CYP2C9 using HepaRG (AID 2283484). The procedure, abridged: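 Eight-point concentration-response (highest 100 uM, half-log dilutions) in HepaRG cells for 48 h; CYP2C9 expression by qRT-PCR normalized to ACTB, GAPDH, POLR2A. Bidirectional fit, DMSO baseline.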

Read-out in experiment [2]: Cytochrome P450 3A4 (Homo sapiens) (UniProt P08684)
Put plainly: LTEA_HepaRG_CYP3A4: Life Technologies and Expression Analysis (LTEA) Assay for CYP3A4 using HepaRG (AID 2283487). The method, boiled down:
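Differentiated HepaRG cells, plated 48 h, then dosed 48 h in serum-free induction medium with 0.5% DMSO, 8 half-log concentrations up to 100 uM, duplicate. CYP3A4 mRNA by qRT-PCR, normalized to ACTB/GAPDH/POLR2A; bidirectional fit versus DMSO.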

Read-out in experiment [3]: DNA damage-inducible transcript 3 (DDIT3), DDIT3 (gene 1649)
Put plainly: LTEA_HepaRG_DDIT3: Life Technologies and Expression Analysis (LTEA) Assay for DNA damage-inducible transcript 3 (DDIT3) using HepaRG (AID 2283488). The procedure, abridged: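 Eight-point concentration-response (100 uM highest, half-log dilutions) in HepaRG, 48 h, duplicate wells. Endpoint: qRT-PCR mRNA, normalized (ACTB, GAPDH, POLR2A), bidirectional fitting with DMSO as baseline.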

Read-out in experiment [4]: Pro-epidermal growth factor (Homo sapiens) (UniProt P01133)
As to the kind of experiment: LTEA_HepaRG_EGF: Life Technologies and Expression Analysis (LTEA) Assay for Epidermal growth factor (EGF) using HepaRG (AID 2283489). The procedure, abridged:
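HepaRG cells (~100,000/well, 48 h pre-culture) exposed in duplicate for 48 h in serum-free induction medium to 8 half-log concentrations up to 100 uM in 0.5% DMSO. EGF mRNA by qRT-PCR, normalized to ACTB/GAPDH/POLR2A; bidirectional fit versus DMSO.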

Read-out in experiment [5]: Fatty Acid-Binding Protein 1 (FABP1), FABP1 (gene 2168)
Put plainly: LTEA_HepaRG_FABP1: Life Technologies and Expression Analysis (LTEA) Assay for Fatty Acid-Binding Protein 1 (FABP1) using HepaRG (AID 2283494). The procedure, abridged: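 Values reflect bidirectional concentration-response fitting of FABP1 mRNA change against 0.5% DMSO controls. Human HepaRG cultures received eight half-log doses (top 100 uM) for 48 h; expression quantified by TaqMan qRT-PCR with housekeeping-gene normalization.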

Read-out in experiment [6]: Glutathione S-Transferase (GSTA2), GSTA2 (gene 2939)
As to the kind of experiment: LTEA_HepaRG_GSTA2: Life Technologies and Expression Analysis (LTEA) Assay for Glutathione S-Transferase (GSTA2) using HepaRG (AID 2283497). The method, boiled down:
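Oxidative-stress marker GSTA2 is quantified by TaqMan qRT-PCR in HepaRG cultures treated 48 h across an eight-point range to 100 uM. Expression is normalized to endogenous controls and compared with 0.5% DMSO vehicle.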

Read-out in experiment [7]: Glutamate-cysteine ligase catalytic (GCLC), GCLC (gene 2729)
As to the kind of experiment: LTEA_HepaRG_GCLC: Life Technologies and Expression Analysis (LTEA) Assay for Glutamate-cysteine ligase catalytic (GCLC) using HepaRG (AID 2283498). The procedure, abridged: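 Oxidative-stress marker GCLC is measured as mRNA change in human HepaRG liver cells after 48 h chemical treatment in 0.5% DMSO, eight concentrations from 100 uM. Activity is fitted bidirectionally against vehicle.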

Read-out in experiment [8]: growth arrest and DNA damage 45 (GADD45G), GADD45G (gene 10912)
As to the kind of experiment: LTEA_HepaRG_GADD45G: Life Technologies and Expression Analysis (LTEA) Assay for growth arrest and DNA damage 45 (GADD45G) using HepaRG (AID 2283499). The procedure, abridged:
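Differentiated human HepaRG cells, 48 h post-plating, exposed 48 h in serum-free induction medium to 8 half-log concentrations (top 100 uM, 0.5% DMSO) in duplicate. GADD45G mRNA measured by Fluidigm TaqMan qRT-PCR, normalized to ACTB, GAPDH, POLR2A; bidirectional fit versus DMSO.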

Read-out in experiment [9]: Cytochrome P450 (CYP2B6), CYP2B6 (gene 1555)
As to the kind of experiment: LTEA_HepaRG_CYP2B6: Life Technologies and Expression Analysis (LTEA) Assay for Cytochrome P450 (CYP2B6) using HepaRG (AID 2283481). The procedure, abridged:
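Differentiated human HepaRG cells in serum-free induction medium, dosed in duplicate for 48 h over 8 half-log concentrations topping at 100 uM (0.5% DMSO). CYP2B6 mRNA measured by TaqMan qRT-PCR, normalized to ACTB, GAPDH, POLR2A; bidirectional fit versus DMSO.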

Read-out in a further experiment: CYP2C8 (gene 1558)
As to the kind of experiment: LTEA_HepaRG_CYP2C8: Life Technologies and Expression Analysis (LTEA) Assay for CYP2C8 using HepaRG (AID 2283483). The method, boiled down: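 This is a transcriptional endpoint in HepaRG cultures: 48 h exposure, highest concentration 100 uM. CYP2C8 mRNA is quantified by TaqMan qRT-PCR.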

Read-out in another experiment: CYP2E1 (gene 1571)
As to the kind of experiment: LTEA_HepaRG_CYP2E1: Life Technologies and Expression Analysis (LTEA) Assay for CYP2E1 using HepaRG (AID 2283485). The procedure, abridged:
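Assay uses 48 h exposure of HepaRG hepatic cells, eight concentrations to 100 uM. Expression of CYP2E1 is quantified by TaqMan qRT-PCR with ACTB, GAPDH and POLR2A normalization; curves fitted in both directions relative to vehicle.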

Read-out in the next experiment: CYP4A11 (gene 1579)
As to the kind of experiment: LTEA_HepaRG_CYP4A11: Life Technologies and Expression Analysis (LTEA) Assay for CYP4A11 using HepaRG (AID 2283486). The procedure, abridged:
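Differentiated HepaRG cells, 48 h after plating, exposed in duplicate for 48 h to 8 half-log concentrations up to 100 uM in 0.5% DMSO in serum-free induction medium. CYP4A11 mRNA measured by TaqMan qRT-PCR, normalized to ACTB, GAPDH and POLR2A.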

Read-out in experiment [10]: Early growth response protein 1 (EGR1) transcription factor, EGR1 (gene 1958)
As to the kind of experiment: LTEA_HepaRG_EGR1: Life Technologies and Expression Analysis (LTEA) Assay for Early growth response protein 1 (EGR1) transcription factor using HepaRG (AID 2283490). The procedure, abridged:
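EGR1 expression change in human HepaRG after 48 h chemical exposure, assessed by housekeeping-normalized qRT-PCR; concentration-response up to 100 uM, fitted in both directions against DMSO controls.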

Read-out in the next experiment: CYP3A5 (gene 1577)
As to the kind of experiment: LTEA_HepaRG_CYP3A5: Life Technologies and Expression Analysis (LTEA) Assay for CYP3A5 using HepaRG (AID 2283493). The procedure, abridged:
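Readout was CYP3A5 mRNA by qRT-PCR. HepaRG cultures were exposed for 48 h in serum-free induction medium to chemicals at up to 100 uM, and responses were fitted in both directions relative to DMSO vehicle.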

Read-out in experiment [11]: Cytochrome P450 4A22 (Homo sapiens) (UniProt Q5TCH4)
Put plainly: LTEA_HepaRG_CYP4A22: Life Technologies and Expression Analysis (LTEA) Assay for Cytochrome P450 4A22 (CYP4A22) using HepaRG (AID 2283495). The procedure, abridged: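 Differentiated HepaRG cells in serum-free induction medium exposed 48 h in duplicate to eight half-log concentrations up to 100 uM in 0.5% DMSO. CYP4A22 mRNA quantified by TaqMan qRT-PCR, normalized to ACTB, GAPDH and POLR2A; bidirectional fit versus DMSO.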

Read-out in experiment [12]: Cytochrome P450 7A1 (Homo sapiens) (UniProt P22680)
As to the kind of experiment: LTEA_HepaRG_CYP7A1: Life Technologies and Expression Analysis (LTEA) Assay for Cytochrome P450 7A1 (CYP7A1) using HepaRG (AID 2283496). The method, boiled down: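 Using 0.5% DMSO as vehicle and baseline, chemicals were tested in duplicate over an 8-point range from 100 uM on HepaRG cells for 48 h; qRT-PCR signals were normalised to ACTB, GAPDH and POLR2A.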

Read-out in experiment [13]: Cytochrome P450 3A7 (Homo sapiens) (UniProt P24462)
As to the kind of experiment: LTEA_HepaRG_CYP3A7: Life Technologies and Expression Analysis (LTEA) Assay for CYP3A7 using HepaRG (AID 2283492). The method, boiled down:
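Differentiated HepaRG cells in serum-free induction medium exposed 48 h in duplicate to 8-point half-log series from 100 uM top in 0.5% DMSO. CYP3A7 mRNA by qRT-PCR, normalized to ACTB/GAPDH/POLR2A, bidirectional fit versus DMSO.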

Chain of Cytochrome P450 2C19 (Homo sapiens) (P33261 whole entry, looked up): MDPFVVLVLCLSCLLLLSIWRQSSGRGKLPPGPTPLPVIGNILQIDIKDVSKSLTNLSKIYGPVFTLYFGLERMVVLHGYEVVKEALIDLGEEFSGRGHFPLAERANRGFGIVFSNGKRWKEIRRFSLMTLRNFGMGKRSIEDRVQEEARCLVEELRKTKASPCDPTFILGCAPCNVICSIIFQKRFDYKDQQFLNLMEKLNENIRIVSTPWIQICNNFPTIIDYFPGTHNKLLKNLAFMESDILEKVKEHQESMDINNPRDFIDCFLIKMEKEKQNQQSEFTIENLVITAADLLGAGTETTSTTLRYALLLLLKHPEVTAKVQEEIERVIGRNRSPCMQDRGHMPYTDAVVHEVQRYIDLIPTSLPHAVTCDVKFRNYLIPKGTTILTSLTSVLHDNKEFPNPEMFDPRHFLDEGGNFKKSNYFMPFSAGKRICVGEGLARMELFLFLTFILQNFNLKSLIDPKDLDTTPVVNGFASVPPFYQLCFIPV
Chain of Cytochrome P450 3A4 (Homo sapiens) (P08684 whole entry, looked up): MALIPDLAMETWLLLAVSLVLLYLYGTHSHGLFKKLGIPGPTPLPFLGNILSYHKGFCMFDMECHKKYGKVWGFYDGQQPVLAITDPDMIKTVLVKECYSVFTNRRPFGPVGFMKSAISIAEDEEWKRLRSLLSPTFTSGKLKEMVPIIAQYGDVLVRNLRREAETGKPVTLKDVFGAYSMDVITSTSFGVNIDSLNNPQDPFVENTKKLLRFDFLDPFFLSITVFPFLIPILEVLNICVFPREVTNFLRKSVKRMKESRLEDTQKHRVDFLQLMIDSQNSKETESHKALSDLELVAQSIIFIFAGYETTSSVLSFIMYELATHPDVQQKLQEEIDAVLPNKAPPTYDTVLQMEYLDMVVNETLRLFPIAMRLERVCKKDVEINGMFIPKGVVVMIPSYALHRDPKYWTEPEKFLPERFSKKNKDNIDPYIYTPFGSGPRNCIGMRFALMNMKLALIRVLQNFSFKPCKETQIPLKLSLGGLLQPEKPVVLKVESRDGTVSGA
Chain of Cytochrome P450 3A7 (Homo sapiens) (P24462 whole entry, looked up): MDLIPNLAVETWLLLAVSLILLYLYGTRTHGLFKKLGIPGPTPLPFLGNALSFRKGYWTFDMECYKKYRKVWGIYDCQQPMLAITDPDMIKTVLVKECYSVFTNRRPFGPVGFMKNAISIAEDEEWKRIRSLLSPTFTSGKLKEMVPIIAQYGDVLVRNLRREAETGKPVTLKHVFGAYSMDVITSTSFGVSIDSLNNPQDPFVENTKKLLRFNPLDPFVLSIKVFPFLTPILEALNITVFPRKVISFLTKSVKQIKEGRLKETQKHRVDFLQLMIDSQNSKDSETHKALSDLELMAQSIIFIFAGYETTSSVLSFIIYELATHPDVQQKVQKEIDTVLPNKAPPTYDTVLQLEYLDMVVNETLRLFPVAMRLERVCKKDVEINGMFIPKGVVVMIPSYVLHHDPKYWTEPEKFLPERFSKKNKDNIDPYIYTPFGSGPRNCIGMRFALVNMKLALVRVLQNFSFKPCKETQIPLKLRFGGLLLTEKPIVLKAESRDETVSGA

As a reminder, the AC50 is the midpoint of the concentration-response curve, whichever way the signal moves. As to `C[C@]12C=CC3=C4CCC(=O)C=C4CC[C@H]3[C@@H]1CC[C@@H]2O`, the AC50 in experiment [1] is 65.3 µM (active); in the experiment with CYP2C9 (gene 1559), 50 µM (active); in experiment [2], 0.458 µM (active); in experiment [5], 47.7 µM (active); in [8], 60.9 µM (active). Besides, the call in experiment [3], in experiment [4], in [6] and in [7] was inactive.
As for `Nc1ccc(Cl)cc1N`, the AC50 is 21.6 µM (active) in experiment [9]; 28.6 µM (active) in [1]; 25.1 µM (active) with CYP2C8 (gene 1558); 24.6 µM (active) with CYP2C9 (gene 1559); 19.5 µM (active) with CYP2E1 (gene 1571); 23.2 µM (active) with CYP4A11 (gene 1579). Besides, the AC50 in [2] is 19.7 µM (active); in [3] it was 50 µM (active); in [10], 12.9 µM (active); with CYP3A5 (gene 1577), 17.3 µM (active); in experiment [5], 28.2 µM (active); in [11], 29.7 µM (active). Moreover, the AC50 was 23.1 µM (active) in [12], 27.9 µM (active) in experiment [6], 32.6 µM (active) in experiment [7] and 38.8 µM (active) in experiment [8]. For the same compound, in experiment [4], the compound was classed as inactive.
Regarding `CNC(=O)Oc1cccc2c1OC(C)(C)C2`, the AC50 was 3.94 µM (active) in [9]; 17.4 µM (active) in [1]; 23.7 µM (active) in the experiment with CYP2E1 (gene 1571); 6.81 µM (active) in experiment [2]; 7.32 µM (active) in experiment [13]; 3.45 µM (active) in [5]. Besides, in experiment [12], the AC50 was 9.92 µM (active). In addition, the outcome (with CYP2C8 (gene 1558); in the experiment with CYP2C9 (gene 1559); in the experiment with CYP4A11 (gene 1579); in experiment [3]; in [4]; in experiment [10]) was inactive. For the same compound, the outcome in [11], in [6], in [7] and in experiment [8] was inactive.
On to `C1=Cc2cccc3cccc1c23`, for which the AC50 in experiment [9] was 37.8 µM (active). In addition, the call (in experiment [1]; with CYP2C8 (gene 1558); with CYP2C9 (gene 1559); with CYP4A11 (gene 1579); in experiment [2]; in experiment [3]) was inactive. For the same compound, the call (in experiment [4]; in experiment [10]; in experiment [13]; in the experiment with CYP3A5 (gene 1577); in experiment [5]; in experiment [11]) was inactive. Moreover, the compound was classed as inactive in [12], in experiment [6], in experiment [7] and in experiment [8].
